37 compounds from PubChem BioAssay (NCATS) can be followed below.

Inconclusive results are not listed. Unmarked numbers belong to inactive results. The call rests on the fitted dose curve; in most records, active means well fitted curve in the direction sought with a large enough effect; inconclusive means small, poorly fitted or top-dose-only effect, or another doubt; inactive means no such curve, though single readings can be large; an effect the other way counts as inactive or inconclusive.

Tested on in the first assay: not listed separately
In words: Primary qHTS for inhibitors of La Crosse Virus (LACV) - induced cell death in SH-SY5Y cells (AID 1508616).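 Further: top concentration of the series differs between compounds; 0% = infected DMSO wells and 100% = uninfected DMSO wells; higher means more rescue of cells from virus-induced death.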 To be noted: SH-SY5Y LACV cytopathicity rescue, ATP luminescence, 6 d; series mostly up to 9.63 µM; activity change: at the top concentration. In short, it runs like this: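 SH-SY5Y cells (6000/well) plated 24 h, then given compounds by pin transfer and LACV at 0.01 MOI for 6 days at 37C. Viability measured by ATPLite luminescence, normalized to infected DMSO and uninfected DMSO.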
Background: In qHTS, concentration-response curves come from the screen itself.
`COc1cccc(OC)c1OCCNCC1COc2ccccc2O1` (stereo not given): the “activity change” value is -0.993%. As to `OC[C@H]1O[C@@H](n2cnc3c(NC4CCCC4)ncnc32)[C@H](O)[C@@H]1O`, the “activity change” value is -5.32%. Same read-out and setting: then `Nc1nc(Cl)nc2c1ncn2[C@@H]1O[C@H](CO)[C@@H](O)[C@H]1O`, with -20.3%; and `CCCCCCCCCCCCCCCC(=O)OC(CC(=O)O)C[N+](C)(C)C` (stereo not given), with 8.44%; and `CCCCCCCCc1ccc(-c2ccc(C(=O)O)cc2)cc1`, with 34.2%. On to `CC[C@@H](C)[C@H]1O[C@]2(CC[C@H]1C)C[C@@H]1C[C@@H](CC=C(C)[C@@H](O[C@H]3C[C@H](OC)[C@@H](O[C@H]4C[C@H](OC)[C@@H](O)[C@H](C)O4)[C@H](C)O3)[C@@H](C)C=CC=C3CO[C@@H]4[C@H](O)C(C)=C[C@@H](C(=O)O1)[C@]34O)O2`, for which the “activity change” value was 88.8%. Consider `COc1ccccc1CNCCCCCCNCCCCCCCCNCCCCCCNCc1ccccc1OC`, for which the “activity change” value is -9.25%. As to `O=[N+]([O-])c1ccc(CSc2ncnc3c2ncn3[C@@H]2O[C@H](CO)[C@@H](O)[C@H]2O)cc1`, the “activity change” value is -8.52%. For `O=C(O)c1cc([N+](=O)[O-])ccc1NCCCc1ccccc1`, the “activity change” value was 3.03%. Take `Oc1ccc(C2CNCc3sccc32)cc1O` (stereo not given): the “activity change” value was -26.3%.

Take `O=C(O)c1cc(=O)c2c(Cl)cc(Cl)cc2[nH]1`: the “activity change” value was -11.2%. With `CC(C)(C=O)Cc1cc(C(C)(C)C)c(O)c(C(C)(C)C)c1`, the “activity change” value is 36.3%. Consider `OCC1O[C@H](O)C(Cl)C(O)C1O` (stereo not given in full), for which the “activity change” value is -17.9%.

For the compound `Cc1cc(NC2CCCCC2)nc(-n2nc(C)cc2C)n1`, the “activity change” value is 41.8%. Same read-out and setting: the same measure for `CN(C)c1ccc(/C=C2\C(=O)Nc3ccccc32)cc1`: -8.65%; for `CN1CCc2cccc3c2C1Cc1ccc(O)c(O)c1-3` (stereo not given): -14.5%. Turning to `C[N+](C)(C)CCOP(=O)(O)OP(=O)([O-])OC[C@H]1O[C@@H](n2ccc(N)nc2=O)[C@H](O)[C@@H]1O`, the “activity change” value was -24%. Still for that read-out and setting: then `COc1cc(C(O)CO)ccc1OS(=O)(=O)O` (stereo not given), with -3.27%.

Another assay deals with Calcium and integrin-binding protein 1 (Homo sapiens) (UniProt Q99828). The assay is described as follows: Validation qHTS for Identification of Calcium Integrin Binding protein 1 (CIB1) Competitor (AID 1508618). Further: on the % scale 0 is the no-effect control and ±100 the full control effect. The note with it: CIB1-GST / FITC-alphaIIb peptide fluorescence polarization; series mostly up to 114 µM; activity change, negative = inhibition: at the top concentration. In short, it runs like this: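 Fluorescence polarization with 1 uM CIB1-GST and 100 nM FITC-alphaIIb peptide in HEPES pH 7.4, NaCl, 5 mM CaCl2, Tween20. Compounds at up to 114 uM final, preincubated with protein 15 min; read after 15 min more at RT.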
Chain of Calcium and integrin-binding protein 1 (Homo sapiens) (Q99828 whole entry, looked up): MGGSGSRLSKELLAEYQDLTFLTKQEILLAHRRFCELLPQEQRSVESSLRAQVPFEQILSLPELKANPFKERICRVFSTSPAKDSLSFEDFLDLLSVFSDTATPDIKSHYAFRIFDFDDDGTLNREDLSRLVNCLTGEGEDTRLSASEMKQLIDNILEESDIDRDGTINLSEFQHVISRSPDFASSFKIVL
For the compound `COC(=O)c1c(C)[nH]c(C)c1C(=O)c1ccccc1Cc1ccccc1`, the “activity change, negative = inhibition” value is 6.92%. With `NCCSSCCN`, the “activity change, negative = inhibition” value was 7.17%. With `COc1cc2c(CCNC(C)=O)c[nH]c2cc1Cl`, the “activity change, negative = inhibition” value is 6.39%. For the compound `Nc1nc(Nc2ccccc2)nc2c1ncn2[C@@H]1O[C@H](CO)[C@@H](O)[C@H]1O`, the “activity change, negative = inhibition” value is 5.92%. Regarding `CNC(=O)[C@H]1O[C@@H](n2cnc3c(NCc4ccc(N)cc4)ncnc32)[C@H](O)[C@@H]1O`, the “activity change, negative = inhibition” value was 6.9%. Still for that read-out and setting: then `NCCCS(=O)(=O)O`, with 6.61%; and `CNc1ncnc2c1ncn2[C@@H]1O[C@H](CO)[C@@H](O)[C@H]1O`, with 10.5%. With `CN(C)C(N)=NCCC[C@H](N)C(=O)O`, the “activity change, negative = inhibition” value was 15%. On the same count and under the same terms, then `O=C(O)CC1CCCc2ccccc2C1O` (stereo not given), with 8.78%; and `COc1ccc(NC(=O)/C=C/c2ccc(Cl)cc2)cc1`, with 24.7%. For `CN=c1nc(-c2ccccc2)n(-c2ccccc2)s1`, the “activity change, negative = inhibition” value was 10.1%. On to `Nc1ncnc2c1ncn2[C@@H]1O[C@H](COP(=O)(O)CP(=O)(O)OP(=O)(O)O)[C@@H](O)[C@H]1O`, for which the “activity change, negative = inhibition” value is 9.76%. Still for that read-out and setting: the same measure for `NC[C@H]1O[C@@H](n2cnc3c(N)ncnc32)[C@H](O)[C@@H]1O`: -1.09%.

As to `Clc1ccc(N2CCN(Cc3cc4ccccn4n3)CC2)cc1`, the “activity change, negative = inhibition” value is 16.8%. For `C[C@@H](CN1CCC(Cc2ccccc2)CC1)[C@@H](O)c1ccc(O)cc1`, the “activity change, negative = inhibition” value was 3.65%. Same read-out and setting: then `S=C(S)OC1CC2CC1C1CCCC21` (stereo not given), with 4.46%; and `Clc1ccc(N2CCN(Cc3c[nH]c4ncccc34)CC2)cc1`, with 1.24%; and `CSc1nc(N)c2ncn([C@@H]3O[C@H](COP(=O)(O)OP(=O)(O)OP(=O)(O)O)[C@@H](O)[C@H]3O)c2n1`, with 19.3%. Consider `O=C1/C(=C/c2ccsc2)CC/C1=C\c1cccs1`, for which the “activity change, negative = inhibition” value was 9.49%.

`COc1cccc(OC)c1OCCNCC1COc2ccccc2O1` (stereo not given): the “activity change, negative = inhibition” value was 6.06%. Regarding `OC[C@H]1O[C@@H](n2cnc3c(NC4CCCC4)ncnc32)[C@H](O)[C@@H]1O`, the “activity change, negative = inhibition” value is 4.03%. As to `Nc1nc(Cl)nc2c1ncn2[C@@H]1O[C@H](CO)[C@@H](O)[C@H]1O`, the “activity change, negative = inhibition” value is 11.7%. Take `CCCCCCCCCCCCCCCC(=O)OC(CC(=O)O)C[N+](C)(C)C` (stereo not given): the “activity change, negative = inhibition” value was -1.5%. In the case of `CCCCCCCCc1ccc(-c2ccc(C(=O)O)cc2)cc1`, the “activity change, negative = inhibition” value is 16.5%. With `CC[C@@H](C)[C@H]1O[C@]2(CC[C@H]1C)C[C@@H]1C[C@@H](CC=C(C)[C@@H](O[C@H]3C[C@H](OC)[C@@H](O[C@H]4C[C@H](OC)[C@@H](O)[C@H](C)O4)[C@H](C)O3)[C@@H](C)C=CC=C3CO[C@@H]4[C@H](O)C(C)=C[C@@H](C(=O)O1)[C@]34O)O2`, the “activity change, negative = inhibition” value was 4.81%. As to `COc1ccccc1CNCCCCCCNCCCCCCCCNCCCCCCNCc1ccccc1OC`, the “activity change, negative = inhibition” value is 10.2%. In the case of `O=[N+]([O-])c1ccc(CSc2ncnc3c2ncn3[C@@H]2O[C@H](CO)[C@@H](O)[C@H]2O)cc1`, the “activity change, negative = inhibition” value is 7.19%. On the same count and under the same terms, the same measure for `O=C(O)c1cc([N+](=O)[O-])ccc1NCCCc1ccccc1`: -12.5%; for `Oc1ccc(C2CNCc3sccc32)cc1O` (stereo not given): 3.72%. For `O=C(O)c1cc(=O)c2c(Cl)cc(Cl)cc2[nH]1`, the “activity change, negative = inhibition” value was 0.0932%. Still for that read-out and setting: the same measure for `CC(C)(C=O)Cc1cc(C(C)(C)C)c(O)c(C(C)(C)C)c1`: 8.17%. Consider `OCC1O[C@H](O)C(Cl)C(O)C1O` (stereo not given in full), for which the “activity change, negative = inhibition” value is 6.1%. For `Cc1cc(NC2CCCCC2)nc(-n2nc(C)cc2C)n1`, the “activity change, negative = inhibition” value was 3.13%.

Regarding `CN(C)c1ccc(/C=C2\C(=O)Nc3ccccc32)cc1`, the “activity change, negative = inhibition” value is -5.53%. In the case of `CN1CCc2cccc3c2C1Cc1ccc(O)c(O)c1-3` (stereo not given), the “activity change, negative = inhibition” value was 4.37%.

With `C[N+](C)(C)CCOP(=O)(O)OP(=O)([O-])OC[C@H]1O[C@@H](n2ccc(N)nc2=O)[C@H](O)[C@@H]1O`, the “activity change, negative = inhibition” value is 3.97%.

As to `COc1cc(C(O)CO)ccc1OS(=O)(=O)O` (stereo not given), the “activity change, negative = inhibition” value was 5.84%.
